Laboratory results published in PubChem BioAssay (Tox21).
Several values for one entry are separate records, joined by “and”; a condition that tells them apart may be missing. Equal entries are not always repeated. Results filed as inconclusive are left out. Entries that show only a call come without a potency. Some structures have more than one record in an assay (separate samples or runs), and their calls can disagree. Activity calls are given as the source filed them. Unless noted, calls come from the whole dose curve; as a rule, active = well fitted curve in the direction sought with a large enough effect in the repeat runs; inconclusive = weak or mixed curves; inactive = no such curve, though single readings can be large; an effect the other way counts as inactive or inconclusive.

What was measured:
[1] = qHTS assay for small molecule agonists of the p53 signaling pathway (AID 651631; calls by dose curve; note: nearly all actives have a fitted effect of over 15% in size; note: potency is the fitted concentration of half-maximal effect)
How it was run: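 Agonist mode screen using a stably integrated beta-lactamase gene under p53 response elements in HCT-116 cells. Compound exposure lasts 16 h at 37 °C; fluorescence intensity is measured following 2 h FRET substrate loading.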

[2] = qHTS assay for small molecules that induce genotoxicity in human embryonic kidney cells expressing luciferase-tagged ATAD5 (AID 651632); note: nearly all actives have a fitted effect of over 15% in size; note: potency is the fitted concentration of half-maximal effect
How it was run: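 Test compounds were delivered by pin tool onto HEK293T reporter cells (2,000/well) expressing ATAD5 fused to luciferase. After 16 hr at 37C, 5% CO2, Amplite was added for 30 min at room temperature and luminescence was measured.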

[3] = qHTS assay for small molecule agonists of the p53 signaling pathway - cell viability (AID 651633; calls by dose curve; note: nearly all actives have a fitted effect of over 30% in size; note: potency is the fitted concentration of half-maximal effect)
How it was run: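 p53RE-bla cells, seeded at 4,000 per well and rested 5 h at 37 C/5% CO2, received compounds in DMSO for 16 h at 37 C. CellTiter-Glo was then added, and luminescence was read after 30 min at room temperature to gauge cytotoxicity.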

[4] = qHTS assay for small molecules that induce genotoxicity in human embryonic kidney cells expressing luciferase-tagged ATAD5 - cell viability (AID 651634; calls by dose curve; note: nearly all actives have a fitted effect of over 25% in size; note: potency is the fitted concentration of half-maximal effect)
How it was run: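 Quantitative high-throughput format. HEK293T cells expressing ATAD5 fused to luciferase were plated at 2,000 cells/well and treated 15.5 hr with compound versus DMSO. Viability was determined by fluorescent live-cell protease substrate, 30 min at 37C.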

[5] = qHTS assay for small molecule disruptors of the mitochondrial membrane potential - cell viability (AID 720634; calls by dose curve; note: nearly all actives have a fitted effect of over 20% in size; note: potency is the fitted concentration of half-maximal effect)
How it was run: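 Same-well counter-screen: following the MMP dye addition, CellTiter-Glo was added to 1 hr compound-treated HepG2 cells and luminescence read after 30 min at room temperature.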

[6] = qHTS assay for small molecule disruptors of the mitochondrial membrane potential (AID 720635); note: potency is the fitted concentration of half-maximal effect
How it was run: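 HepG2 cells (2,000/well) attached overnight at 37C, then took compound for 1 hr at 37C, 5% CO2. Mito-MPS dye was added for 30 min; fluorescence was read at 490/535 nm (monomers) and 540/590 nm (aggregates).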

[7] = qHTS assay to test for compound auto fluorescence at 535 nm (green) in HepG2 cells (AID 720675)
[8] = qHTS assay to test for compound auto fluorescence at 460 nm (blue) in HEK293 cells (AID 720678)
How it was run: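 Cells were seeded and left to adhere for 4-5 hr at 37C. Compounds were then pin-transferred. After an overnight incubation at 37C under 5% CO2, intrinsic fluorescence at 405/460 nm was measured and referenced to triamterene.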

[9] = qHTS assay to test for compound auto fluorescence at 590 nm (red) in HEK293 cells (AID 720679)
How it was run: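 Each well held 2,000 HEK293 cells in medium containing 10% dialyzed FBS. Following 4-5 hr attachment at 37C, 23 nL test compound or DMSO was added; plates sat overnight, and red fluorescence (540/590nm) was recorded.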

[10] = qHTS assay to test for compound auto fluorescence at 590 nm (red) in HepG2 cells (AID 720674)
How it was run: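 Intrinsic compound fluorescence in the red window (Ex/Em 540/590 nm) is measured in attached HepG2 cells exposed for 1 hr, DMSO vehicle as baseline, benchmarked to Rose Bengal sodium.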

SMILES | Potency [1] | Potency [2] | Potency [3] | Potency [4] | Potency [5] | Potency [6] | Potency [7] | outcome [8] | Potency [9] | Potency [10]
C=C(C)C(=O)OCCOC(=O)C(=C)C | inactive | inactive | inactive | inactive | inactive | inactive | inactive | inactive | inactive | 
CCCCC(CC)COC(=O)c1ccc(N(C)C)cc1 (centres undefined) | inactive | inactive | inactive | inactive | inactive | 8.68 µM (active) and 21.7 µM (active) |  | inactive | inactive | inactive
Cc1cccc([N+](=O)[O-])c1C | inactive | inactive | inactive | inactive | inactive | inactive | inactive | inactive | inactive | inactive
Nc1ncn([C@@H]2O[C@H](CO)[C@@H](O)[C@H]2O)c(=O)n1 | 2.11 µM (active) and 4.86 µM (active) | inactive | 668 nM (active) and inactive | 750 nM (active) and 1.37 µM (active) | inactive | inactive |  | inactive | inactive | 
C#C[C@]1(O)CC[C@H]2[C@@H]3CCc4cc(OC)ccc4[C@H]3CC[C@@]21C | inactive | inactive | inactive | inactive | inactive | 19.3 µM (active) |  | inactive |  | 
C[C@]12CCC(=O)C=C1CC[C@@H]1[C@@H]2C(=O)C[C@@]2(C)[C@H]1CC[C@]2(O)C(=O)CO | inactive | inactive | inactive | inactive | inactive |  |  | inactive |  | inactive
CCCCNS(=O)(=O)c1ccccc1 | inactive | inactive | inactive | inactive | inactive | 48.6 µM (active) | inactive | inactive | inactive | 
CC(=O)Oc1ccccc1C(=O)Nc1ncc([N+](=O)[O-])s1 | 5.96 µM (active) | 1.33 µM (active) | 9.44 µM (active) and inactive | 18.8 µM (active) and 22.1 µM (active) | 0.556 µM (active) | 1.5 µM (active) and 351 nM (active) | inactive | inactive | inactive | inactive
Nc1ccc(Cl)cc1Cl | inactive | inactive | inactive | inactive | inactive | inactive | inactive | inactive |  | inactive
CC(C)OB(OC(C)C)OC(C)C | inactive | inactive | inactive | inactive | inactive | inactive |  | inactive |  | inactive
Nc1ccccc1N | 62.6 µM (active) and 27.3 µM (active) | 2.43 µM (active) | inactive | inactive | inactive | 314 nM (active) and 686 nM (active) |  | inactive | inactive | inactive
CC(=O)c1ccccn1 | inactive | inactive | inactive | inactive | inactive | inactive | inactive | inactive | inactive | 
CC(C)Oc1ccc2c(=O)c(-c3ccccc3)coc2c1 | inactive | 1.19 µM (active) and 2.66 µM (active) | inactive | inactive | inactive |  |  | inactive |  | inactive
COC(C)COC(C)COC(C)CO (centres undefined) | inactive | inactive | inactive | inactive | inactive | inactive | inactive | inactive | inactive | inactive
CCOCCOCCO | inactive | inactive | inactive | inactive | inactive |  | inactive | inactive | inactive | inactive
CN(C)CCN(Cc1cccs1)c1ccccn1 | inactive | inactive | inactive | inactive | inactive | inactive | inactive | inactive | inactive | 
OCCO | inactive | inactive | inactive | inactive | inactive | inactive | inactive | inactive | inactive | inactive
O=S(=O)(O)c1ccc(O)cc1 | inactive | inactive | inactive | inactive | inactive | inactive |  | inactive | inactive | inactive
Nc1ccc(S(=O)(=O)Nc2cnc3ccccc3n2)cc1 | inactive | inactive | inactive | inactive | inactive | inactive | inactive | inactive |  | 
CCCCOCCOCCO | inactive | inactive | inactive | inactive | inactive | inactive | inactive | inactive | inactive | 
Brc1cc(Oc2cc(Br)c(Br)c(Br)c2Br)c(Br)c(Br)c1Br | inactive | inactive | inactive | inactive | inactive |  | inactive | inactive | inactive | 
CN(C)CCC=C1c2ccccc2CCc2ccccc21 | 61.1 µM (active) | inactive | inactive | inactive | inactive |  |  | inactive | inactive | inactive
c1cc(-c2ccncc2)ccn1 | inactive | inactive | inactive | inactive | inactive |  |  | inactive |  | inactive

SMILES | Potency [1] | Potency [2] | Potency [3] | Potency [4] | Potency [5] | Potency [6] | Potency [7] | outcome [8] | Potency [9] | Potency [10]
CC(C)(C)NC(=O)[C@H]1CC[C@H]2[C@@H]3CC[C@H]4NC(=O)C=C[C@]4(C)[C@H]3CC[C@]12C | inactive | inactive | inactive | inactive | inactive | inactive |  | inactive | inactive | inactive
CC(C)=CCCC(C)CCO (centres undefined) | inactive | inactive | inactive | inactive | inactive |  |  | inactive |  | inactive
CC(=O)CC/C=C(\C)CCC=C(C)C | inactive | inactive | inactive | inactive | inactive | inactive | inactive | inactive |  | 
O=C1c2cccc(O)c2C(=O)c2c(O)cccc21 | 19.5 µM (active) | inactive | inactive | inactive | inactive | 2.37 µM (active) and 3.1 µM (active) | inactive | inactive | inactive | inactive
O=C(Nc1ccc([N+](=O)[O-])cc1Cl)c1cc(Cl)ccc1O | 298 nM (active) and 611 nM (active) | 75 nM (active) and inactive | 94.4 nM (active) and 96.9 nM (active) | 596 nM (active) and 2.43 µM (active) | inactive | 26.6 nM (active) and 9.7 nM (active) | inactive | inactive |  | inactive
COc1ccc(C(=O)CC(=O)c2ccc(C(C)(C)C)cc2)cc1 | inactive | inactive | inactive | inactive | inactive and 18.5 µM (active) | inactive and 16.5 µM (active) |  | inactive |  | 
CC(C)OC=O | inactive | inactive | inactive | inactive | inactive | inactive | inactive | inactive |  | 
CN1C(C(=O)Nc2ccccn2)=C(O)c2ccccc2S1(=O)=O | inactive | inactive | inactive | inactive | inactive | 5.69 µM (active) and 4.9 µM (active) |  | inactive | inactive | inactive
O=CCc1ccccc1 | inactive | inactive | inactive | inactive | inactive | inactive and 54.5 µM (active) | inactive | inactive | inactive | 
COC(=O)c1ccccc1 | inactive | inactive | inactive | inactive | inactive | inactive | inactive | inactive | inactive | 
c1ccncc1 | inactive | inactive | inactive | inactive | inactive |  | inactive | inactive |  | inactive
O=C(Nc1ccc(Cl)cc1)Nc1ccc(Cl)c(Cl)c1 | 7.5 µM (active) and 5.42 µM (active) and 15.4 µM (active) | inactive | inactive | 9.44 µM (active) | 1.93 µM (active) | 150 nM (active) and 68.2 nM (active) and 86.3 nM (active) |  | inactive | inactive | inactive
O=C=Nc1ccc(Cc2ccc(N=C=O)cc2)cc1 | inactive | inactive | inactive | inactive | inactive | inactive | inactive | inactive | inactive | 
CC(C)=CCC/C(C)=C\CO | inactive | inactive | inactive | inactive | inactive |  | inactive | inactive | inactive | 
Nc1ncnc2nc[nH]c12 | inactive | inactive | inactive | inactive | inactive |  | inactive | inactive | inactive | inactive
O=CCCCC=O | 29.8 µM (active) and 33.2 µM (active) and 61.1 µM (active) | inactive and 59 µM (active) | inactive | inactive | inactive | inactive | inactive | inactive | inactive | inactive
NNc1ccc(C(=O)O)cc1 | inactive |  | inactive | inactive |  |  | inactive | inactive |  | inactive
CCC(C)CO (centres undefined) | inactive | inactive | inactive | inactive |  | inactive |  | inactive | inactive | inactive
OC(CCl)CCl | inactive | inactive | inactive | inactive |  |  | inactive | inactive | inactive | inactive
C[C@]12CC[C@H]3[C@@H](CCC4=CC(=O)CC[C@@]43C)[C@@H]1CC[C@@H]2C(=O)CO | inactive | inactive | inactive | inactive |  | inactive | inactive | inactive | inactive | inactive
CC(CCC(=O)O)(c1ccc(O)cc1)c1ccc(O)cc1 | inactive | inactive | inactive | inactive |  | inactive | inactive | inactive | inactive | 
CC1=CCC(C(C)(C)O)CC1 (centres undefined) | inactive | inactive | inactive | inactive |  |  | inactive | inactive |  | inactive
CC(=O)C1(C)CC2=C(CCCC2(C)C)CC1C (centres undefined) | inactive | inactive | inactive | inactive |  |  | inactive | inactive |  | inactive
